This passage reports Potency results from PubChem BioAssay (Tox21).

The nature of test [1]: qHTS assay to identify small molecule agonists of the peroxisome proliferator-activated receptor delta (PPARd) signaling pathway - cell viability counter screen (AID 743211; active means well fitted curve in the direction sought with a large enough effect in the repeat runs; an effect the other way counts as inactive or inconclusive; further: nearly all actives have a fitted effect of over 55% in size). Summed up: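 Viability of GeneBLAzer PPARd UAS-bla HEK293H cells was assessed after 17 h compound incubation at 37C, using CellTiter-Glo reagent added after the reporter read and luminescence recorded 30 min later.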
In general terms: Quantitative high-throughput screening tests each substance at several concentrations.

Test [2] deals with Peroxisome proliferator-activated receptor delta (Homo sapiens) (UniProt Q03181). Description: qHTS assay to identify small molecule agonists of the peroxisome proliferator-activated receptor delta (PPARd) signaling pathway (AID 743212). Summed up:
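Beta-lactamase reporter readout: a ratiometric FRET signal from the LiveBLAzer substrate after 2 h at room temperature. Compound exposure at 37 °C in PPARδ-bla HEK293H cells driven by an upstream activator sequence.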

Test [3] shares this target. Put plainly: qHTS assay to identify small molecule antagonists of the peroxisome proliferator-activated receptor delta (PPARd) signaling pathway (AID 743215; active means well fitted inhibition curve with a large enough effect in the signal ratio in the repeat runs, not every such curve was filed as active; the % refers to the signal ratio;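 further: cells stimulated with agonist L165041 at 300 nM final during compound exposure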; further: potency means the concentration at half of the fitted maximal effect). Summed up:
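HEK293H GeneBLAzer PPARd UAS-bla reporter cells; cpd + L165041 300 nM final, 17 h 37 C; LiveBLAzer B/G FRET substrate 2 h RT; fluorescence intensity read-out. Antagonist mode.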

Test [4] in a line: qHTS assay to identify small molecule agonists of the farnesoid-X-receptor (FXR) signaling pathway - cell viability counter screen (AID 743218; active means well fitted curve in the direction sought with a large enough effect in the repeat runs; an effect the other way counts as inactive or inconclusive; further: nearly all actives have a fitted effect of over 45% in size; further: potency means the concentration at half of the fitted maximal effect). The gist of the method: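 Luminescence from CellTiter-Glo, read after 30 min at RT, reports viability of GeneBLAzer FXR-UAS-bla HEK 293T cells treated 16 h with compounds in the wells used for the beta-lactamase reporter.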
Test [5] can be described thus: qHTS assay to identify small molecule antagonists of the farnesoid-X-receptor (FXR) signaling pathway - cell viability counter screen (AID 743221; active means well fitted cell-killing curve with a large enough effect in the repeat runs, not every such curve was filed as active; further: nearly all actives have a fitted effect of over 50% in size; further: potency means the concentration at half of the fitted maximal effect). The gist of the method:
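Quantitative HTS of the Tox21 10K library run in parallel with the beta-lactamase reporter read. HEK 293T cells carrying a UAS-driven bla reporter got compound and 50 uM CDCA (final) for 16 h; ATP-based luminescence followed.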

The target of test [6] is Vitamin D3 receptor (Homo sapiens) (UniProt P11473). Description: qHTS assay to identify small molecule agonists of the vitamin D receptor (VDR) signaling pathway (AID 743222). Summed up: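 Beta-lactamase reporter readout (LiveBLAzer B/G FRET, 2 h RT) in VDR-bla cells after 16 h compound treatment at 37C, 5% CO2; cells pre-incubated 4 h before pin transfer of DMSO solutions.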
Sequence of Vitamin D3 receptor (Homo sapiens) (P11473 whole entry, looked up): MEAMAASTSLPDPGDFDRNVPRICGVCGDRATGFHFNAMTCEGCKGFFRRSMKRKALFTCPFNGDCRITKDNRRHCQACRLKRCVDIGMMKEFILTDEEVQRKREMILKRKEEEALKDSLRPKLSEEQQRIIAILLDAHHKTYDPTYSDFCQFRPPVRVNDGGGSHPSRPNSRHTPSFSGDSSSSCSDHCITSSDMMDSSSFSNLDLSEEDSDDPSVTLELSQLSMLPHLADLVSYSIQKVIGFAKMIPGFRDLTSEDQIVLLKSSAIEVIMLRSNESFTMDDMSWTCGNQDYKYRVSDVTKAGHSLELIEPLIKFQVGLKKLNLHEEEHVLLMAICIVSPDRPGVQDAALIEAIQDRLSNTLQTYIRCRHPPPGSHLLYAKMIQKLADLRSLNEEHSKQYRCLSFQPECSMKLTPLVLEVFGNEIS

The target is the same in test [7]. Description: qHTS assay to identify small molecule antagonists of the vitamin D receptor (VDR) signaling pathway (AID 743223; active means well fitted inhibition curve with a large enough effect in the signal ratio in the repeat runs, not every such curve was filed as active; the % refers to the signal ratio). The gist of the method:
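Fluorescence from LiveBLAzer B/G FRET substrate, read after 2 h at room temperature, reflects beta-lactamase reporter activity in VDR-bla cells treated 16 h at 37C with compounds and agonist 1alpha,25-dihydroxyvitamin D3 (3 nM final).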

The nature of test [8]: qHTS assay to identify small molecule antagonists of the vitamin D receptor (VDR) signaling pathway - cell viability counter screen (AID 743225; active means well fitted curve in the direction sought with a large enough effect in the repeat runs; an effect the other way counts as inactive or inconclusive; further: nearly all actives have a fitted effect of over 50% in size). Summed up:
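Cells (VDR-UAS-bla HEK 293T) are plated, rested 4 h at 37C, dosed with compound and 3 nM final 1-alpha,25-dihydroxy vitamin D3, and incubated 16 h. Viability is taken from CellTiter-Glo luminescence in the reporter wells.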

Test [9] can be described thus: qHTS assay to identify small molecule agonists of the NFkB signaling pathway - cell viability counter screen (AID 1159515). Further: series mostly up to about 61 µM; nearly all actives have a fitted effect of over 55% in size. The gist of the method: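 ME-180 NFkB-bla cells, 2,000/well; overnight attach; compound 5 hr, 37 C/5% CO2; LiveBLAzer substrate 1.5 hr RT; then CellTiter-Glo in same wells, 30 min RT, luminescence read.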
Test [10] can be described thus: qHTS assay to identify small molecule agonists of the endoplasmic reticulum stress response signaling pathway (AID 1159516; active means well fitted activation curve with a large enough effect in the signal ratio in the repeat runs, not every such curve was filed as active; the % refers to the signal ratio). The gist of the method:
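HeLa ESRE-bla reporter line; cpd 5 h, 37 C/5% CO2; LiveBLAzer B/G FRET substrate 2 h RT; ex 405, em 460/530 nm.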

Test [11] is described as follows: qHTS assay to identify small molecule agonists of the endoplasmic reticulum stress response signaling pathway - cell viability counter screen (AID 1159517).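 Further: HeLa cells carrying an ER stress response element beta-lactamase reporter; series mostly up to about 61 µM; nearly all actives have a fitted effect of over 50% in size.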 Summed up:
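ESRE-bla HeLa cells (1,500/well) were plated overnight at 37 C and exposed to compounds for 5 hr. After the 2 hr beta-lactamase substrate read, CellTiter-Glo went into the same wells, and luminescence was read after 30 min at room temperature.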

The target of test [12] is Nuclear receptor ROR-gamma (Homo sapiens) (UniProt P51449). Put plainly: qHTS assay to identify small molecule antagonists of the retinoid-related orphan receptor gamma (ROR-gamma) signaling pathway (AID 1159521; active means well fitted curve in the direction sought with a large enough effect in the repeat runs; an effect the other way counts as inactive or inconclusive; further: nearly all actives have a fitted effect of over 50% in size; further: potency means the concentration at half of the fitted maximal effect). The gist of the method: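 RORγ antagonism is scored from reduced reporter luminescence in Tet-on CHO cells. Induction used 1 uM final doxycycline hyclate for 16 h at 37 C, following a 2 h compound exposure.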

The nature of test [13]: qHTS assay to identify small molecule agonists of the AP-1 signaling pathway - cell viability counter screen (AID 1159525). Further: nearly all actives have a fitted effect of over 55% in size. The gist of the method: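 Intracellular ATP by Cell Titer Glo luminescence (30 min, RT) in the same ME-180 AP-1-bla wells after the 5 h compound exposure at 37 °C. Normalised to tetra n-octyl ammonium bromide and DMSO controls.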
The nature of test [14]: qHTS assay to identify small molecule antagonists of the peroxisome proliferator-activated receptor delta (PPARd) signaling pathway - cell viability counter screen (AID 743213; active means well fitted curve in the direction sought with a large enough effect in the repeat runs; an effect the other way counts as inactive or inconclusive; further: nearly all actives have a fitted effect of over 50% in size). Summed up:
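PPARd-bla HEK293H cells (3000/well) got compound plus 300 nM L165041 agonist for 17 h at 37 C. Viability in the same wells came from CellTiter-Glo luminescence after 30 min at room temperature.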

Test [15] is described as follows: qHTS assay to identify small molecule agonists of the AP-1 signaling pathway (AID 1159526).
The target in test [16] is Bile acid receptor (Homo sapiens) (UniProt Q96RI1). Put plainly: qHTS assay to identify small molecule antagonists of the farnesoid-X-receptor (FXR) signaling pathway (AID 743217; active means well fitted inhibition curve with a large enough effect in the signal ratio in the repeat runs, not every such curve was filed as active; the % refers to the signal ratio). Summed up: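 Read-out: beta-lactamase FRET fluorescence (LiveBLAzer B/G substrate, 2 h, room temperature) in GeneBLAzer FXR-UAS-bla HEK 293T cells. Compounds were co-dosed with 50 uM chenodeoxycholic acid (final) and incubated 16 h at 37 °C.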
Sequence of Bile acid receptor (Homo sapiens) (Q96RI1 whole entry, looked up): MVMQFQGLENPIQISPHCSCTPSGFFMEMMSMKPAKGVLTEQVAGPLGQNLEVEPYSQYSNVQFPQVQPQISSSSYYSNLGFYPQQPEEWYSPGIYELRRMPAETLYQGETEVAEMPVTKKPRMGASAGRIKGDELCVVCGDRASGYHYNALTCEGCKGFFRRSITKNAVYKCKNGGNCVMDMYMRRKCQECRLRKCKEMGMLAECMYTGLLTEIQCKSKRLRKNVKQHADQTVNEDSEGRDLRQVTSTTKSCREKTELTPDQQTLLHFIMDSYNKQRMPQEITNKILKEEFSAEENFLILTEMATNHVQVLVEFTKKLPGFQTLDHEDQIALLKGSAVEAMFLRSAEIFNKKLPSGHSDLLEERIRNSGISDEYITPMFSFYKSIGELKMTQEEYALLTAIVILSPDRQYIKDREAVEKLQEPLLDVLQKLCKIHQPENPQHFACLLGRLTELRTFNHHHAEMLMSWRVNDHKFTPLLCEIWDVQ

Test [17] shares this target. Put plainly: qHTS assay to identify small molecule agonists of the farnesoid-X-receptor (FXR) signaling pathway (AID 743220; active means well fitted activation curve with a large enough effect in the signal ratio in the repeat runs, not every such curve was filed as active; the % refers to the signal ratio). Summed up: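 FXR-UAS-bla HEK 293T cells carrying a UAS-driven beta-lactamase reporter were plated for 5 h at 37C/5% CO2, then exposed to DMSO-dissolved Tox21 10K compounds for 16 h at 37C. A LiveBLAzer B/G FRET substrate was loaded for 2 h at room temperature before fluorescence reading.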

Test [18] deals with Retinoic acid receptor RXR-alpha (Homo sapiens) (UniProt P19793). Put plainly: qHTS assay to identify small molecule agonists of the RXR signaling pathway (AID 1159527). Further: nearly all actives have a fitted effect of over 35% in size. Summed up:
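qHTS of the Tox21 10K library in GeneBLAzer RXR-alpha HEK 293T cells carrying a beta-lactamase reporter […]; 16 hr treatment, 9-cis retinoic acid as agonist control, FRET read-out.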

Test [19] can be described thus: qHTS assay to identify small molecule agonists of the vitamin D receptor (VDR) signaling pathway - cell viability counter screen (AID 743224; active means well fitted curve in the direction sought with a large enough effect in the repeat runs; an effect the other way counts as inactive or inconclusive). The gist of the method:
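Cytotoxicity counter screen: VDR-bla cells, 16 h compound exposure at 37C, 5% CO2; CellTiter-Glo luminescence, 30 min RT, same wells as bla read.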

Results filed as inconclusive are left out. A number with no mark means an inactive call. Calls of active or inactive are those of the source. Unless noted, the call rests on the fitted dose curve.

Sequence of Peroxisome proliferator-activated receptor delta (Homo sapiens) (Q03181 whole entry, looked up): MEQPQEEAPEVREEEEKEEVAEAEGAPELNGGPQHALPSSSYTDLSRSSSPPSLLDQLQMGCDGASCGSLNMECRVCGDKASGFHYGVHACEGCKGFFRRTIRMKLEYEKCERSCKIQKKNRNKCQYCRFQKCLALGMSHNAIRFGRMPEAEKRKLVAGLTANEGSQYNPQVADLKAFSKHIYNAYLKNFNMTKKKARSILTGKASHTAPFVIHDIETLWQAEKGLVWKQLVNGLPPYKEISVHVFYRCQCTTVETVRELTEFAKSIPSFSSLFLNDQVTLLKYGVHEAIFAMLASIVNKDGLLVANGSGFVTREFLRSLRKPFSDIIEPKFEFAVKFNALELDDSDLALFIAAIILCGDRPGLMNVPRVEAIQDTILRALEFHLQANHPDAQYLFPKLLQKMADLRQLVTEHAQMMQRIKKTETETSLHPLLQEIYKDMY
Sequence of Retinoic acid receptor RXR-alpha (Homo sapiens) (P19793 whole entry, looked up): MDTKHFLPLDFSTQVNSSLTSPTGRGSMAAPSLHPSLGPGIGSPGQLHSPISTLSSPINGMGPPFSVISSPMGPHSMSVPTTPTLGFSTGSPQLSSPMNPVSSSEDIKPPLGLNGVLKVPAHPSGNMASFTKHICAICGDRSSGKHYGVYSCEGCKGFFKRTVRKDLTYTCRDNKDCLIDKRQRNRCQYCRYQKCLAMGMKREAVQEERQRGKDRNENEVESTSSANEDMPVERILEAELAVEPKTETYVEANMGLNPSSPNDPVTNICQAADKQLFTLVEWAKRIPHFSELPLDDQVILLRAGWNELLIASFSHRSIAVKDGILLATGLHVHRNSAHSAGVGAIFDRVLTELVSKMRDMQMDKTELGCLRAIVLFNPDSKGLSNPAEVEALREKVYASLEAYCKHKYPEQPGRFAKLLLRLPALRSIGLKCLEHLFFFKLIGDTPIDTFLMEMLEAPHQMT

Turning to `CC1=Nc2ccccc2C1(C)C`, the Potency result in test [1], in test [2], in test [3], in [4], in [5] and in [6] was “inactive” in each case. Further, the Potency result in test [7], in [8], in test [9], in test [10], in [11] and in test [13] was “inactive” throughout. The Potency in [12] was 17.2 µM (active).

On to `NC(=S)NC(N)=S`, for which the Potency entry in test [14], in test [4], in test [5], in test [6], in test [7] and in test [9] was “inactive” each time. Further, the Potency entry in test [10], in test [11] and in [12] was “inactive” throughout.

Regarding `CC(=O)[C@H]1CC[C@H]2[C@@H]3CCC4=CC(=O)CC[C@]4(C)[C@H]3CC[C@]12C`, the Potency entry in test [4], in test [5], in [9], in test [10], in [11] and in test [13] was “inactive” each time. Moreover, the Potency result in test [15] was “inactive”.

In the case of `S=C([S-])NCCNC(=S)[S-].S=C([S-])NCCNC(=S)[S-].[Mn+2].[Zn+2]`, the Potency result in test [1], in test [14], in test [6], in test [8], in test [9] and in test [10] was “inactive” each time. The Potency entry in [11] and in test [13] was “inactive” each time.

For the compound `COc1cc(S(=O)(=O)O)c(C)cc1N=Nc1c(O)ccc2cc(S(=O)(=O)O)ccc12`, the Potency result in [1], in test [2], in test [14], in test [3], in [16] and in test [4] was “inactive” each time. In addition, the Potency entry in test [17], in test [5], in test [7], in test [8], in test [9] and in [10] was “inactive” throughout. Besides, the Potency result in [11], in [13], in test [15] and in test [18] was “inactive” each time.

With `Sc1nc2ccccc2s1`, the Potency entry in [2], in test [16], in test [4], in test [5], in [6] and in test [7] was “inactive” throughout. Also, the Potency entry in test [8], in test [9], in test [10], in test [11] and in test [13] was “inactive” in each case. In addition, the Potency in test [3] is 38.9 µM (active).

As to `CCCc1ccc(OCC(=O)N2CCN(C(=O)COc3ccc(CCC)cc3OC)CC2)c(OC)c1`, the Potency entry in test [1], in [14], in test [16], in [4], in test [17] and in test [7] was “inactive” in each case. In addition, the Potency result in test [19], in test [8], in [9], in [10], in test [11] and in test [13] was “inactive” in each case. For the same compound, the Potency entry in test [15] is “inactive”.

In the case of `CC(C)=CCC1=C(O)c2ccccc2C(=O)C1=O`, the Potency result in test [2], in [4], in [6], in test [7], in test [19] and in test [9] was “inactive” each time. The Potency entry in test [10], in test [11] and in test [13] was “inactive” throughout. In test [12], the Potency is 13.6 µM (active).

For `[Cl][Pt-2]([Cl])([Cl])[Cl]`, the Potency entry in test [2], in test [3], in test [16], in [4], in test [17] and in test [5] was “inactive” each time. The Potency entry in test [7], in test [9], in [10], in test [11] and in test [12] was “inactive” throughout.

Take `O=C1C(c2[nH]c3ccc(S(=O)(=O)O)cc3c2O)=Nc2ccc(S(=O)(=O)O)cc21`: the Potency result in [1], in [2], in [3], in test [4], in test [5] and in test [6] was “inactive” each time. For the same compound, the Potency entry in test [7], in test [19], in test [8], in test [9], in test [10] and in test [11] was “inactive” each time. Further, the Potency result in test [15] was “inactive”.

For the compound `O=S(=O)(O)c1ccc(N=Nc2c(O)ccc3ccccc23)cc1`, the Potency result in test [1], in test [2], in test [3], in test [6], in test [7] and in [9] was “inactive” in each case. The Potency result in test [10], in [11] and in test [15] was “inactive” each time. The Potency in [4] and in test [5] was 38.9 µM (active) each time.
